In the library only some 3.8% were active in any assay of this set; here they are far more common.
TIM10 inh: TIM10 yeast growth inhibition | S. cerevisiae TIM10 strain growth, BacTiter-Glo luminescence, 24 h | inhibition, % at 10 µM | 1.4% of 330,000 active;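 active means inhibition of 40% or more at the single tested concentration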;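 further: wild-type TIM10 isogenic control strain grown at permissive 25 °C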
tim10-1 inh: inhibits growth of tim10-1 mutant yeast | inhibition, % at 20 µM | 2.2% of 330,000 active | S. cerevisiae tim10-1 ts strain growth, BacTiter-Glo, 24 h;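 active means inhibition of at least 40%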;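 further: mutant grown at 25 °C; 0% = DMSO wells with yeast and 100% = wells holding no yeast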
tim23-1 inh: tim23-1 yeast growth inhibition | S. cerevisiae tim23-1 growth, BacTiter-Glo luminescence, 24 h | 1.3% of 330,000 active | inhibition, % at 20 µM;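 active means growth inhibition of the mutant yeast at or above 50%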;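 further: temperature-sensitive mutant grown at 25 °C; plate controls were DMSO-treated mutant yeast for no effect and medium wells lacking yeast for full effect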
PfHsp90 set2: inhibits growth of yeast expressing Plasmodium falciparum Hsp90. S. cerevisiae expressing PfHsp90, BacTiter-Glo ATP, 48 h; yeast lacking PDR1 and PDR3 efflux regulators. inhibition, % at 9.4 µM. 0.32% of 310,000 active;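 active means every replicate shows inhibition above about 80%, whatever the replicate mean, limit read from the data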;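 further: 0% = DMSO neutral controls and 100% = 20 µM radicicol positive controls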
B2AR ag: human beta-2 adrenergic receptor agonism by FAP; response, % (test concentration not listed); 0.43% of 340,000 active; Am2.2-beta2AR cells, FAP receptor internalization, flow cytometry; AID 504454;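 active means response above a set limit, near 3 SD of response in nonfluorescent compounds, cut at about 42% in these data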
Target sequence (P07550 whole entry, looked up): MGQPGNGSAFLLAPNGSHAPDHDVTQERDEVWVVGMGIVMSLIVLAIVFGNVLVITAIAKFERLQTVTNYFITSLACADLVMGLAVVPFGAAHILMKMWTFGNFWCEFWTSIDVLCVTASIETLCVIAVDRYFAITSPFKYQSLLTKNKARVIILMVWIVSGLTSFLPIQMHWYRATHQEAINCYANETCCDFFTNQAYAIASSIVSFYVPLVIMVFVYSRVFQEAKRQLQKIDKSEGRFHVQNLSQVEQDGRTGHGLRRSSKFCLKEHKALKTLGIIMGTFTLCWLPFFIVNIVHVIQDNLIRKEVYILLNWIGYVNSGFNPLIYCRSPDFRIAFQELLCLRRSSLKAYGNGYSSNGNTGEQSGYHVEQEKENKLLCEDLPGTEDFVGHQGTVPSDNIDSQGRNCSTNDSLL
tim23-1 conf: confirmation of tim23-1 mutant yeast growth inhibitors. AID 463218. S. cerevisiae tim23-1 growth, BacTiter-Glo luminescence, 24 h. 83% of 4,400 active. inhibition, % at 20 µM. shares compounds with tim23-1 inh;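 active means inhibition above about 39% in either of two replicate wells at 20 µM, limit read from the data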;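 further: temperature-sensitive tim23-1 mutant grown at 25 °C; 0% = DMSO wells with yeast and 100% = medium wells without yeast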
* = called active by the depositor.

For CC(C)(C)C(=O)/C=c1\[nH]c(=O)/c(=C\c2ccc(F)cc2)s1 the results were TIM10 inh 23.8, tim10-1 inh 20.6, tim23-1 inh 52.1*, PfHsp90 set2 7.7, B2AR ag 3.4 and tim23-1 conf 50.7*.
`CC(=O)c1ccc(OC(=O)CCNC(=O)c2ccccc2)cc1` gave TIM10 inh 7.8, tim10-1 inh 2.0, tim23-1 inh 20.7, PfHsp90 set2 -44.3 and B2AR ag 4.4.
Cc1onc(-c2ccccc2Cl)c1C(=O)N1CCC(C)CC1 was read as TIM10 inh -2.7, tim10-1 inh 5.4, tim23-1 inh 13.9, PfHsp90 set2 -18.1 and B2AR ag -0.3.
Screening S=c1[nH]nc(C2CCCCC2)n1/N=C/c1ccc(Cl)cc1 returned TIM10 inh 39.7, tim10-1 inh 35.3, tim23-1 inh 63.2*, PfHsp90 set2 0.5, B2AR ag -3.7 and tim23-1 conf 30.0.
CCOC(=O)NNc1ccc2nonc2c1[N+](=O)[O-] was read as TIM10 inh 31.3, tim10-1 inh 19.9, tim23-1 inh 55.7*, PfHsp90 set2 -4.7, B2AR ag 3.0 and tim23-1 conf 69.2*.
`Cc1ccc(/C=N/n2cnc3sc4c(c3c2=O)CCCC4)o1` gave TIM10 inh 6.9, tim10-1 inh 12.9, tim23-1 inh 17.0, PfHsp90 set2 -2.4 and B2AR ag -2.8.
`COc1cccc(COC(=O)CCNC(=O)c2ccc(Cl)cc2)c1OC` gave TIM10 inh -11.4, tim10-1 inh -4.3, tim23-1 inh 22.3, PfHsp90 set2 19.7 and B2AR ag 10.1.
`Cc1cc(C)nc(OC(=O)c2ccc(Cl)cc2Cl)n1` gave TIM10 inh 4.2, tim10-1 inh 27.5, tim23-1 inh 74.0* and tim23-1 conf 67.1*.
`Cc1ccc(S(=O)(=O)c2nc(S(C)(=O)=O)sc2N2CCCCCC2)cc1` gave TIM10 inh 15.2, tim10-1 inh 26.6, tim23-1 inh 35.3, PfHsp90 set2 10.2 and B2AR ag 0.4.
Screening CCc1ccccc1NC(=O)c1cccc(N2C(=O)C3C4CCC(C4)C3C2=O)c1 (centres undefined) returned TIM10 inh -0.4, tim10-1 inh 3.2, tim23-1 inh 6.6, PfHsp90 set2 -4.5 and B2AR ag 1.3.
For CCc1sc(C(=O)Nc2nccs2)cc1C the results were TIM10 inh 6.1, tim10-1 inh 25.0, tim23-1 inh 54.3*, PfHsp90 set2 -3.8, B2AR ag -1.4 and tim23-1 conf 57.8*.
Screening Cc1cc(=O)oc2cc(Oc3ccc([N+](=O)[O-])cc3[N+](=O)[O-])ccc12 returned TIM10 inh 30.2, tim10-1 inh 21.2, tim23-1 inh 54.9*, PfHsp90 set2 -23.6, B2AR ag -17.2 and tim23-1 conf 42.8*.
`Clc1cc(Br)ccc1NCc1cccnc1` gave TIM10 inh 28.8, tim10-1 inh 12.6, tim23-1 inh 13.2, PfHsp90 set2 -13.7 and B2AR ag 16.5.
`Cc1ccn(-c2ccc(NC(=O)c3cccs3)cc2)n1` gave TIM10 inh 37.7, tim10-1 inh 13.5, tim23-1 inh 74.9*, PfHsp90 set2 58.7, B2AR ag -6.0 and tim23-1 conf 68.6*.
For COc1cccc(-c2nc3c(c(=O)[nH]c(=O)n3Cc3ccccc3)n2CCO)c1OC(F)F the results were TIM10 inh -4.4, tim10-1 inh 15.9, tim23-1 inh 15.6, PfHsp90 set2 3.8 and B2AR ag -4.1.
For CC1CC(NC(=O)c2c(O)nc3ccccn3c2=O)CC(C)(C)C1 (centres undefined) the results were PfHsp90 set2 -7.8 and B2AR ag 7.4.
Screening COc1ccc(S(=O)(=O)N2CCOCC2)cc1NC(=O)COC(=O)c1oc2ccccc2c1C returned TIM10 inh -7.3, tim10-1 inh 0.7, tim23-1 inh -1.4, PfHsp90 set2 -4.0 and B2AR ag 0.8.
For CCOC(=O)CC(=O)CSc1ccc2nnc(-c3cccc(F)c3)n2n1 the results were TIM10 inh 23.4, tim10-1 inh 24.5, tim23-1 inh 13.3, PfHsp90 set2 14.8 and B2AR ag 5.6.
O=c1c2ccccc2nc(-c2cccc(Cl)c2)n1O was read as TIM10 inh 35.8, tim10-1 inh 15.5, tim23-1 inh 59.4*, PfHsp90 set2 -117.7, B2AR ag -3.8 and tim23-1 conf 59.2*.
For O=C(CCN1CCCCC1)c1cccc(Cl)c1 the results were PfHsp90 set2 -35.1 and B2AR ag -8.2.
Screening O=C(CCl)Nc1cn(-c2ccccc2)nc1-c1ccc(F)cc1 returned TIM10 inh 11.6, tim10-1 inh 27.6, tim23-1 inh 60.6*, B2AR ag 4.3 and tim23-1 conf 31.6.
Screening COc1ccc(NC(=O)CN(C)C(=O)c2cccc(S(=O)(=O)N3CCN(c4ccc(F)cc4)CC3)c2)cc1 returned PfHsp90 set2 20.1 and B2AR ag -11.7.
`O=[N+]([O-])c1ccccc1/C=N/n1c(C2CCCCC2)n[nH]c1=S` gave TIM10 inh 37.0, tim10-1 inh 39.8, tim23-1 inh 59.3*, PfHsp90 set2 20.7, B2AR ag -8.0 and tim23-1 conf 48.5*.
Cc1ccc(-n2[nH]c(C)c(C=Nc3ccc4[nH]c(=O)[nH]c4c3)c2=O)cc1 was read as TIM10 inh -4.4, tim10-1 inh 0.3, tim23-1 inh -0.1, PfHsp90 set2 9.1 and B2AR ag 3.9.
`O=c1c2ccccc2nc(-c2ccc([N+](=O)[O-])cc2)n1O` gave TIM10 inh 29.7, tim10-1 inh 37.4, tim23-1 inh 51.6*, PfHsp90 set2 7.9, B2AR ag 3.4 and tim23-1 conf 47.2*.
For Cc1ccc(S(=O)(=O)N/N=C\C=C\c2ccccc2)cc1 the results were TIM10 inh 8.8, tim10-1 inh 13.0, tim23-1 inh 25.5, PfHsp90 set2 6.0 and B2AR ag 3.8.
CC1(C)Oc2ccc(C(=O)N3CCCCC3)cc2N(CC(=O)NCc2ccccc2)C1=O was read as TIM10 inh 0.0, tim10-1 inh 10.5, tim23-1 inh 13.6, PfHsp90 set2 2.2 and B2AR ag -19.5.
`Cc1ccc(S(=O)(=O)c2ccsc2NC(=O)c2ccccc2)cc1` gave PfHsp90 set2 22.3 and B2AR ag 6.2.
For CCOC(=O)c1cnc(-c2ccccc2O)nc1Cl the results were TIM10 inh -7.6, tim10-1 inh 2.7, tim23-1 inh 13.1, PfHsp90 set2 -8.4 and B2AR ag 13.7.
`FC(F)(F)c1ccc(/C=N/n2c(C3CCCCC3)n[nH]c2=S)cc1` gave TIM10 inh 26.1, tim10-1 inh 36.5, tim23-1 inh 64.0*, PfHsp90 set2 -16.4, B2AR ag 3.5 and tim23-1 conf 29.8.
`O=C(Nc1cccc(Cl)c1)ON=C1c2ccccc2-c2ccccc21` gave TIM10 inh 7.6, tim10-1 inh 17.0, tim23-1 inh 61.8*, PfHsp90 set2 -4.5, B2AR ag 2.9 and tim23-1 conf 45.8*.
O=c1c(-c2ccccc2)c1-c1ccccc1 was read as TIM10 inh -14.4, tim10-1 inh 16.0, tim23-1 inh 57.9* and tim23-1 conf -11.3.
